Screening data as filed in PubChem BioAssay.
NS1 inh = qHTS Assay for Inhibitors of Influenza NS1 Protein Function | Potency, µM (titrated, usually from 46.1 µM), inactives show at the highest dose activity, positive = more growth | hit rate 0.4% among 270,000; calls by dose curve; note: actives are rising curves; nearly all actives have a fitted effect of over 50% in size
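OD600 was taken as the measure of yeast growth restored by compound in an NS1-expressing S. cerevisiae strain. Cells had been washed out of glucose medium and diluted 1:100 into galactose -URA medium, pH 6.0.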
SARS PLpro yeast = qHTS of Yeast-based Assay for SARS-CoV PLP. hit rate 0.19% among 330,000. Potency, µM (highest dose often 32.9 µM), for the others: at the highest dose activity, positive = growth rescue, usual class: activators. S. cerevisiae expressing SARS-CoV PLpro, growth rescue; calls by dose curve; note: 0% is about no effect; nearly all actives have a fitted effect of over 55% in size
Pf growth 96h = Primary qHTS for delayed death inhibitors of the malarial parasite plastid, 96 hour incubation; hit rate 6.9% among 320,000; AID 504834, 2011; Potency, µM (highest dose often 28.7 µM), inactives show top-dose activity change, negative = inhibition, actives largely listed as inhibitors; P. falciparum luciferase reporter growth, 96 h; note: % is set by controls: 0 for no effect and ±100 for the full control effect
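Plates of compound plus infected erythrocytes (2% hematocrit, 0.05% parasitemia final) incubate 96 hours, 37 C, 5% CO2. Detection reagent added; reduced luminescence from the parasites' luciferase reporter flags inhibition.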
Pf growth 48h = Primary qHTS for delayed death inhibitors of the malarial parasite plastid, 48 hour incubation. P. falciparum luciferase growth in erythrocytes, 48 h. Potency, µM (top dose mostly 28.7 µM), without a hit: at the top dose activity change, negative = inhibition, hits mostly inhibitors. hit rate 5.9% among 310,000. AID 504832, 2011; note: % is set by controls: 0 for no effect and ±100 for the full control effect
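Here the parasites carry a stable luciferase gene and grow inside erythrocytes in Albumax-based RPMI medium with compound for one erythrocytic cycle. Activity is scored as loss of luminescent signal.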
* = called active by the depositor; i = inactive; u = inconclusive; x = no result shown. Most compounds without a hit are left out; they make up all but 10% or so of the library. Unless noted, calls come from the whole dose curve; as a rule, active = well fitted inhibition curve with a large enough effect; inconclusive = small, poorly fitted or top-dose-only effect, or another doubt; inactive = no such curve, though single readings can be large or run the other way. Potency is the fitted concentration of half-maximal effect.

SMILES	NS1 inh	SARS PLpro yeast	Pf growth 96h	Pf growth 48h
Cc1onc(-c2ccccc2)c1C(=O)OCCOc1ccccc1F	-46%	-5%	-27%	u
Nc1nonc1-n1nnc(C(=O)N/N=C/c2ccccc2Br)c1CN1CCCC1	5%	0%	u	38%
COc1ccc(C)cc1N(C(=O)c1snc(C(N)=O)c1N)C(C(=O)NC1CCCC1)c1ccc(F)cc1 (stereo unspecified)	u	1%	21%	9.3µM*
Nc1ccc(Br)cc1C(=O)O	10%	-10%	u	-2%
O=C(NCCc1nc2ccccc2[nH]1)C1CCC(=O)N(CCc2cccc(F)c2)C1 (stereo unspecified)	-1%	-2%	u	-3%
CC(C)(C)NC(=O)[C@H]1CN(Cc2cccnc2)CCN1C[C@@H](O)C[C@@H](Cc1ccccc1)C(=O)N[C@H]1c2ccccc2C[C@H]1O	x	x	-17%	11µM*
CC(NC(=O)CN(c1cccc(C(F)(F)F)c1)S(C)(=O)=O)c1ccccc1 (stereo unspecified)	-4%	x	1.2µM*	u
CC1C(=O)N2CCCc3cc(NC(=O)c4ccccc4C(F)(F)F)cc1c32 (stereo unspecified)	x	-3%	u	-8%
O=C1N=C(N2CCN(c3ccccc3)CC2)S/C1=C\c1cn[nH]c1-c1ccccc1	12%	-4%	4.1µM*	u
COCCCn1c(SCc2ccccc2)nc2cc(OC)c(OC)cc2c1=N	13%	-6%	u	13µM*
CCCCCCCCNC(=O)c1ccc(C)cc1	-38%	-2%	30%	7%
O=C(/C=C/c1ccc(F)cc1)Nc1cccc(S(=O)(=O)N2CCOCC2)c1	x	-10%	x	x
Cc1ccc(S(=O)(=O)N2CCN(C(=O)CNC(=O)c3sc4ccccc4c3Cl)CC2)cc1	x	8%	2%	6%
Cc1ccc(/C(N)=N/OC(=O)C(C)c2ccc([N+](=O)[O-])cc2)cc1 (stereo unspecified)	2%	-10%	13%	-3%
C=C1CC(C)OC(c2ccccc2OCC(O)CN2CCCCC2)C1 (stereo unspecified)	4%	-1%	18%	15µM*
c1ccc2c(-c3nnc(SCc4cn5ccccc5n4)o3)c[nH]c2c1	-1%	-6%	12µM*	x
CC(=O)/C=C(\C)Nc1ccccc1O	-70%	-6%	u	u
COc1cc(SC#N)ccc1N=Cc1c(C)[nH]n(-c2ccc(Cl)cc2)c1=O	1%	-7%	2.1µM*	2.1µM*
COCCN(C(=O)CCC(=O)Nc1ccccn1)C(C(=O)NC(C)C)c1ccc(C)cc1 (stereo unspecified)	-5%	-3%	42%	12%
COc1cccc(CNC(=O)CNS(=O)(=O)c2ccc(Br)s2)c1	19%	2%	u	-14%
COc1ccc(S(=O)(=O)NCCC(C)C)cc1C	-4%	5%	30%	x
COc1ccc(Nc2nnc(SCC(=O)N3CC(=O)Nc4ccccc43)s2)cc1	-13%	0%	2.3µM*	u
CCOC(=O)N1CCN(C(=O)CCc2c(C)nc3c(c(C)nn3-c3ccc(C)c(C)c3)c2C)CC1	-42%	3%	x	13µM*
Cc1ccc(NC(=O)CC(C)c2ccccc2)cc1S(=O)(=O)N1CCOCC1 (stereo unspecified)	x	-5%	x	x
O=C(NC1CCCCC1)C(c1ccccc1)N1CCc2ccccc21 (stereo unspecified)	14%	-17%	12µM*	x
SMILES	NS1 inh	SARS PLpro yeast	Pf growth 96h	Pf growth 48h
COCCNC(=O)c1ccc(NS(C)(=O)=O)cc1	0%	6%	x	5%
O=C(COc1ccccc1F)Nc1ccc(N2CCOCC2)cc1N1CCOCC1	x	6%	-28%	u
O=C(NC1CCCc2ccccc21)C12CC3CC(CC(O)(C3)C1)C2 (stereo unspecified)	x	-4%	-12%	21%
Cc1sc2nc(CSCC(=O)Nc3ccccc3C#N)[nH]c(=O)c2c1C	20%	9%	5.2µM*	-8%
O=[N+]([O-])c1cccc(S(=O)(=O)Nc2cccc(-c3ccc(N4CCOCC4)nn3)c2)c1	x	2%	u	u
CCCn1c(SCc2nc(N)nc(N3CCCCC3)n2)nc2c1c(=O)n(C)c(=O)n2C	x	-10%	-23%	-7%
CC1CCC2(CC1)NC(=O)N(NC(=O)c1cccc(N(C)C)c1)C2=O (stereo unspecified)	x	-3%	-8%	-20%
Cc1ccc(OC(C)C(=O)Nc2ccc3c(c2)n(C)c(=O)n3C)c(C)c1 (stereo unspecified)	6%	5%	u	-17%
Brc1c(CSc2nc3ccccc3o2)nc2ncccn12	-121%	-7%	u	-25%
Cc1cc(C(=O)NCC(=O)Nc2c(C)cccc2C)c(C)o1	0%	2%	13%	u
C=CCn1c(-c2ccc([N+](=O)[O-])cc2)n[nH]c1=S	21%	9%	2.3µM*	2%
CCc1ccc(NC(=O)COc2coc(CN3CCN(c4ccccc4)CC3)cc2=O)cc1	x	-2%	u	5.2µM*
CC(=O)Nc1ccc(S(=O)(=O)NCCC(=O)OC(C)C(=O)NC2(C#N)CCCCC2)cc1 (stereo unspecified)	x	-2%	11%	-26%
O=[N+]([O-])c1ccc(N2CCCC2)nc1	1%	-1%	39%	42%
c1ccc(CCc2nc3ccccc3[nH]2)cc1	-3%	1%	5.9µM*	83%
Cc1ccc(S(=O)(=O)Nc2cc(C(=O)NCCN(C)C)ccc2N2CCCC2)cc1	0%	2%	8.3µM*	-3%
COc1ccc2[nH]c(C(=O)Nc3ccc(C)c(F)c3)cc2c1	-2%	0%	39%	29%
COC(=O)CCCC1=CC2=CC(=O)C(C)(OC(=O)c3cccs3)C(=O)C2=CN1CCCCO (stereo unspecified)	-5%	-1%	13µM*	u
CC(=O)Nc1ccc(S(=O)(=O)N2CCc3c(Cl)cccc3C2)cc1	-9%	u	15µM*	x
CN(C(=O)c1ccc(OC2CCN(CCc3ccccc3)CC2)cc1)C1CCOC1 (stereo unspecified)	5%	-1%	u	-5%
O=C(c1ccncc1)N1CCN(S(=O)(=O)c2ccccc2Br)CC1	x	-3%	u	u
COc1ccc(C(=O)N2CCN(Cc3ccc(OC)c(OC)c3)CC2)cc1	-10%	1%	4%	-1%
O=C(N[C@H]1C/C=C\C[C@@H](CC(=O)N(CCO)Cc2ccccc2)C(=O)NC[C@H](c2ccccc2)OC1=O)OCC1c2ccccc2-c2ccccc21	x	2%	x	x
O=c1c2ccccc2c(-c2ccc(O)cc2)nn1-c1cccc(C(F)(F)F)c1	-25%	-88%	u	9.3µM*
Cc1[nH][nH]c(=O)c1C(c1c(C)[nH][nH]c1=O)c1cn(C)c2ccccc12	1%	-3%	15%	10µM*
CCN1CCN(CCC(=O)Nc2cc(OC)cc(OC)c2)CC1	12%	-1%	u	u
COc1ccc(CNC(=O)C2CCCN(c3nn4c(=O)cc(C)nc4s3)C2)cc1 (stereo unspecified)	2%	0%	9.3µM*	-14%
CN1[C@@H]2CC[C@H]1CC(OC(=O)C(O)c1ccccc1)C2 (stereo partly specified)	x	x	2%	-10%
CCSc1nc2n(n1)C(c1cccc(F)c1)C1=C(CCCC1=O)N2 (stereo unspecified)	1%	-4%	u	u
